# In PubChem BioAssay:
# Several values for one entry are separate records, joined by “and”; a condition that tells them apart may be missing. Equal entries are not always repeated. Activity calls are given as the source filed them. Unless noted, the rule behind the calls is not given here.
# What was measured:
# [1] = test system: Hepatitis C virus NS3 helicase; assay: HCV NS3 helicase inhibitors, primary screen, biochemical, fluorescence polarization, LOPAC1280 library (AID 687035; in the data active = inhibition above about 37%); settings: Purified HCV NS3 helicase, Cy5-dT15 ssDNA binding fluorescence polarization; stronger effect = higher value; concentration not given here
# [2] = Cy5 fluorescence quenching or enhancement artefacts, artefact control for HCV NS3 helicase inhibitor project, biochemical, LOPAC1280 (AID 687037); settings: Cy5-DNA-NS3h complex fluorescence interference counterscreen
# [3] = stimulators of nuclear beta-catenin in C2C12, primary screen, imaging, WNT3A-conditioned medium, mouse C2C12, NPC library (AID 1117326; in the data active = nuclear beta-catenin stimulation mostly above about 4.2%, no sharp cut-off; inactive = mostly below about 10%); settings: stronger effect = higher value
# [4] = kinase inhibitors against Plasmodium liver-stage infection, cell-based, known kinase inhibitor set, luminescence, hepatoma host viability (AID 624392); settings: Plasmodium liver stage in hepatoma cells, luciferase luminescence, concentration not given here; liver cell % of control: measured here: host liver cell viability; parasite % of control: stronger effect = lower value;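 note: infected cells incubated roughly two days before readout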
# [5] = Cy5 fluorescence interference with SSB-bound oligo, artefact control for HCV NS3 helicase inhibitor project, biochemical, NIH Clinical Collection, E. coli SSB (AID 743268)
# [6] = test system: Hepatitis C virus NS3 helicase; assay: HCV NS3 helicase inhibitors, primary screen, biochemical, fluorescence polarization, NIH Clinical Collection (AID 743270); settings: NS3 helicase binding to Cy5-dT15 DNA, stronger effect = higher value, concentration not given here
# [7] = target: Single-stranded DNA-binding protein (Escherichia coli (strain K12)) (UniProt P0AGE0); assay: E. coli SSB displacement from DNA, counter-screen for HCV NS3 helicase inhibitor project, biochemical, fluorescence polarization, NIH Clinical Collection (AID 743271; in the data active = inhibition above about 28%); settings: stronger effect = higher value, concentration not given here
# [8] = fluorescence interference in NS3h assay format, artefact control for HCV NS3 helicase inhibitor project, biochemical, NIH Clinical Collection (AID 743272); settings: fluorescence interference counterscreen, stronger effect = lower value;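 note: HCV NS3 helicase with a Cy5 labelled single stranded DNA probe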
# [9] = test system: Neuropilin-2 / VEGF-C interaction (human); assay: inhibitors of NRP2–VEGF-C binding, biochemical, microplate binding format, z-score (AID 743281); settings: microplate NRP2/VEGF-C binding assay; stronger effect = lower value
smiles,measurement,setting,value
CC(C)(Oc1ccc(CCNC(=O)c2ccc(Cl)cc2)cc1)C(=O)O,inhibition,[1],-2% (inactive)
same,fluorescence ratio (interference),[2],1.1 (inactive)
same,nuclear beta-catenin stimulation,[3]; at 10 µM,6.1% (inactive)
same,nuclear beta-catenin stimulation,"[3]; stimulation, at 2 µM",5.1%
N[C@@H](Cc1ccc(O)c(O)c1)C(=O)O,inhibition,[1],1% (inactive)
same,fluorescence ratio (interference),[2],1 (inactive)
same,nuclear beta-catenin stimulation,[3]; at 10 µM,1% (inactive)
same,nuclear beta-catenin stimulation,"[3]; stimulation, at 2 µM",-0.9%
O=C(O)c1cccnc1Nc1cccc(C(F)(F)F)c1,inhibition,[1],-1% (inactive)
same,fluorescence ratio (interference),[2],0.9 (inactive)
same,nuclear beta-catenin stimulation,[3]; at 10 µM,1.4% (inactive)
same,nuclear beta-catenin stimulation,"[3]; stimulation, at 2 µM",0.9%
COCCc1ccc(OCC(O)CNC(C)C)cc1 (centres undefined),inhibition,[1],1% (inactive)
same,fluorescence ratio (interference),[2],1 (inactive)
same,nuclear beta-catenin stimulation,[3]; at 10 µM,0.8% (inactive)
same,nuclear beta-catenin stimulation,"[3]; stimulation, at 2 µM",1.6%
CC(C)COCC(CN(Cc1ccccc1)c1ccccc1)N1CCCC1 (centres undefined),inhibition,[1],0% (inactive)
same,fluorescence ratio (interference),[2],1 (inactive)
same,nuclear beta-catenin stimulation,[3]; at 10 µM,0.1% (inactive)
same,nuclear beta-catenin stimulation,"[3]; stimulation, at 2 µM",-1.8%
COc1ccc2[nH]cc(CCNC(C)=O)c2c1,inhibition,[1],-3% (inactive)
same,fluorescence ratio (interference),[2],1 (inactive)
same,nuclear beta-catenin stimulation,[3]; at 10 µM,0.2% (inactive)
same,nuclear beta-catenin stimulation,"[3]; stimulation, at 2 µM",-0.2%
COC(=O)Nc1nc2ccc(C(=O)c3cccs3)cc2[nH]1,inhibition,[1],-5% (inactive)
same,fluorescence ratio (interference),[2],0.9 (inactive)
same,nuclear beta-catenin stimulation,[3]; at 10 µM,80.4% (active)
same,nuclear beta-catenin stimulation,"[3]; stimulation, at 2 µM",81.3%
C[N+](C)(C)CCOC(N)=O,inhibition,[1],-1% (inactive)
same,fluorescence ratio (interference),[2],0.9 (inactive)
same,nuclear beta-catenin stimulation,[3]; at 10 µM,-0.5% (inactive)
same,nuclear beta-catenin stimulation,"[3]; stimulation, at 2 µM",2.3%
CCCN(CCC)C(=O)C(CCC(=O)O)NC(=O)c1ccccc1 (centres undefined),inhibition,[1],-4% (inactive)
same,fluorescence ratio (interference),[2],0.9 (inactive)
same,nuclear beta-catenin stimulation,[3]; at 10 µM,-0.6% (inactive)
same,nuclear beta-catenin stimulation,"[3]; stimulation, at 2 µM",0.3%
CCOC(=O)C1=C[C@]2(CC)CCCN3CCc4c(n1c1ccccc41)[C@@H]32,inhibition,[1],-2% (inactive)
same,fluorescence ratio (interference),[2],1 (inactive)
same,nuclear beta-catenin stimulation,[3]; at 10 µM,0.9% (inactive)
same,nuclear beta-catenin stimulation,"[3]; stimulation, at 2 µM",-0.3%
O=c1c(-c2ccc(O)cc2)coc2cc(O)cc(O)c12,inhibition,[1],-1% (inactive)
same,fluorescence ratio (interference),[2],1 (inactive)
same,nuclear beta-catenin stimulation,[3]; at 10 µM,8.6% (inactive)
same,nuclear beta-catenin stimulation,"[3]; stimulation, at 2 µM",-1.1%
NC(CO)C(=O)NNCc1ccc(O)c(O)c1O (centres undefined),inhibition,[1],1% (inactive)
same,fluorescence ratio (interference),[2],1 (inactive)
same,nuclear beta-catenin stimulation,[3]; at 10 µM,13.1% (inactive)
same,nuclear beta-catenin stimulation,"[3]; stimulation, at 2 µM",3.8%
C[C@](N)(Cc1ccc(O)c(O)c1)C(=O)O,inhibition,[1],-3% (inactive)
same,fluorescence ratio (interference),[2],1 (inactive)
same,nuclear beta-catenin stimulation,[3]; at 10 µM,2.9% (inactive)
same,nuclear beta-catenin stimulation,"[3]; stimulation, at 2 µM",1.2%
Cc1ccccc1N1C(=O)c2cc(S(N)(=O)=O)c(Cl)cc2NC1C (centres undefined),inhibition,[1],1% (inactive)
same,fluorescence ratio (interference),[2],1 (inactive)
same,nuclear beta-catenin stimulation,[3]; at 10 µM,-0.4% (inactive)
same,nuclear beta-catenin stimulation,"[3]; stimulation, at 2 µM",1.1%
CN(C)C(=O)Oc1cccc([N+](C)(C)C)c1,inhibition,[1],-5% (inactive)
same,fluorescence ratio (interference),[2],1 (inactive)
same,nuclear beta-catenin stimulation,[3]; at 10 µM,1% (inactive)
same,nuclear beta-catenin stimulation,"[3]; stimulation, at 2 µM",5.2%
CCN(CC)CCOCCOC(=O)C1(c2ccccc2)CCCC1,inhibition,[1],0% (inactive)
same,fluorescence ratio (interference),[2],1 (inactive)
same,nuclear beta-catenin stimulation,[3]; at 10 µM,-0.6% (inactive)
same,nuclear beta-catenin stimulation,"[3]; stimulation, at 2 µM",-0.4%
CNC[C@H](O)c1ccc(O)c(O)c1,inhibition,[1],-5% (inactive)
same,fluorescence ratio (interference),[2],1 (inactive)
same,nuclear beta-catenin stimulation,[3]; at 10 µM,0.3% (inactive)
same,nuclear beta-catenin stimulation,"[3]; stimulation, at 2 µM",0.2%
CCCOc1ccccc1-c1nc2n[nH]nc2c(=O)[nH]1,inhibition,[1],-1% (inactive)
same,fluorescence ratio (interference),[2],1 (inactive)
same,nuclear beta-catenin stimulation,[3]; at 10 µM,-0.2% (inactive)
same,nuclear beta-catenin stimulation,"[3]; stimulation, at 2 µM",0.5%
Fc1ccc(C(c2ccc(F)cc2)N2CCN(C/C=C/c3ccccc3)CC2)cc1,inhibition,[1],-1% (inactive)
same,fluorescence ratio (interference),[2],1 (inactive)
same,nuclear beta-catenin stimulation,[3]; at 10 µM,1.1% (inactive)
same,nuclear beta-catenin stimulation,"[3]; stimulation, at 2 µM",-2.5%
CCCCCCCC/C=C\CCCCCCCC(=O)NCc1ccc(O)c(OC)c1,inhibition,[1],-4% (inactive)
same,fluorescence ratio (interference),[2],1 (inactive)
same,nuclear beta-catenin stimulation,[3]; at 10 µM,0% (inactive)
same,nuclear beta-catenin stimulation,"[3]; stimulation, at 2 µM",-1.2%
COc1ccc(CCN(C)CCCC(C#N)(c2ccc(OC)c(OC)c2)C(C)C)cc1OC (centres undefined),inhibition,[1],-3% (inactive)
same,fluorescence ratio (interference),[2],1 (inactive)
same,nuclear beta-catenin stimulation,[3]; at 10 µM,0.2% (inactive)
same,nuclear beta-catenin stimulation,"[3]; stimulation, at 2 µM",0.5%
CCN(CC)CCNC(=O)c1cc(S(C)(=O)=O)ccc1OC,inhibition,[1],-3% (inactive)
same,fluorescence ratio (interference),[2],0.9 (inactive)
same,nuclear beta-catenin stimulation,[3]; at 10 µM,1.9% (inactive)
same,nuclear beta-catenin stimulation,"[3]; stimulation, at 2 µM",0.2%
NC/C=C/C(=O)O,inhibition,[1],-5% (inactive)
same,fluorescence ratio (interference),[2],1 (inactive)
same,nuclear beta-catenin stimulation,[3]; at 10 µM,0.3% (inactive)
same,nuclear beta-catenin stimulation,"[3]; stimulation, at 2 µM",1.6%
CN(C)CCC=C1c2ccccc2C=Cc2ccccc21,inhibition,[1],-2% (inactive)
same,fluorescence ratio (interference),[2],1 (inactive)
same,nuclear beta-catenin stimulation,[3]; at 10 µM,-1.8% (inactive)
same,nuclear beta-catenin stimulation,"[3]; stimulation, at 2 µM",-0.8%
CN1CCN(CC(=O)N2c3ccccc3C(=O)Nc3cccnc32)CC1,inhibition,[1],-1% (inactive)
same,fluorescence ratio (interference),[2],1 (inactive)
same,nuclear beta-catenin stimulation,[3]; at 10 µM,1.7% (inactive)
same,nuclear beta-catenin stimulation,"[3]; stimulation, at 2 µM",-0.5%
COc1cc2c(N3CCN(C(=O)Nc4ccc(OC(C)C)cc4)CC3)ncnc2cc1OCCCN1CCCCC1,liver cell % of control,[4],61.6% and 84.6% and 95.9%
same,parasite % of control,[4],32.5% (inactive) and 57.6% (inactive) and 55.2% (inactive)
same,nuclear beta-catenin stimulation,[3]; at 10 µM,1.7% (inactive)
same,nuclear beta-catenin stimulation,"[3]; stimulation, at 2 µM",-1.8%
Cc1cnc(NC(=O)C2=C(O)c3ccccc3S(=O)(=O)N2C)s1,inhibition,[1],-4% (inactive)
same,fluorescence ratio (interference),[2],1 (inactive)
same,nuclear beta-catenin stimulation,[3]; at 10 µM,2% (inactive)
same,nuclear beta-catenin stimulation,"[3]; stimulation, at 2 µM",-0.5%
CC(C)NNC(=O)c1ccncc1,inhibition,[1],-3% (inactive)
same,fluorescence ratio (interference),[2],0.9 (inactive)
same,nuclear beta-catenin stimulation,[3]; at 10 µM,2.3% (inactive)
same,nuclear beta-catenin stimulation,"[3]; stimulation, at 2 µM",-0.3%
C[C@](N)(Cc1ccc(O)cc1)C(=O)O,inhibition,[1],-1% (inactive)
same,fluorescence ratio (interference),[2],0.9 (inactive)
same,nuclear beta-catenin stimulation,[3]; at 10 µM,-0.2% (inactive)
same,nuclear beta-catenin stimulation,"[3]; stimulation, at 2 µM",4.5%
O=C1NCC2(CCN(CCc3ccccc3)CC2)O1,inhibition,[1],-3% (inactive)
same,fluorescence ratio (interference),[2],1 (inactive)
same,nuclear beta-catenin stimulation,[3]; at 10 µM,0.4% (inactive)
same,nuclear beta-catenin stimulation,"[3]; stimulation, at 2 µM",1.5%
CCn1cc(C(=O)O)c(=O)c2cc3c(cc21)OCO3,inhibition,[1],-1% (inactive)
same,fluorescence ratio (interference),[2],1 (inactive)
same,nuclear beta-catenin stimulation,[3]; at 10 µM,0.2% (inactive)
same,nuclear beta-catenin stimulation,"[3]; stimulation, at 2 µM",0.8%
CS(=O)(=O)Nc1ccc([N+](=O)[O-])cc1Oc1ccccc1,inhibition,[1],-3% (inactive)
same,fluorescence ratio (interference),[2],1 (inactive)
same,nuclear beta-catenin stimulation,[3]; at 10 µM,0.4% (inactive)
same,nuclear beta-catenin stimulation,"[3]; stimulation, at 2 µM",-0.6%
CN(C)CCCN1c2ccccc2Sc2ccc(C(F)(F)F)cc21,inhibition,[1],-5% (inactive)
same,fluorescence ratio (interference),[2],1 (inactive)
same,nuclear beta-catenin stimulation,[3]; at 10 µM,41.9% (active)
same,nuclear beta-catenin stimulation,"[3]; stimulation, at 2 µM",3.5%
CN1CCCCC1CCN1c2ccccc2Sc2ccc(S(C)=O)cc21 (centres undefined),fluorescence ratio,[5],0.96 (inactive)
same,inhibition,[6],-2.77% (inactive)
same,inhibition,[7],-3.18% (inactive)
same,fluorescence ratio,[8],0.95 (inactive)
same,z-score,[9],0.284 (inactive)
same,nuclear beta-catenin stimulation,[3]; at 10 µM,2.6% (inactive)
same,nuclear beta-catenin stimulation,"[3]; stimulation, at 2 µM",3.5%
